Screens as filed in PubChem BioAssay.
KDM5B inh: inhibitors of human KDM5B histone demethylase | AID 1347165 | 2.6% of 220,000 active | KDM5B demethylase, FDH-coupled NADH fluorescence (FDH is formaldehyde dehydrogenase) | Q9UGL1 | Potency, µM (doses to about 57.7 µM), actives largely listed as inhibitors; active = well fitted inhibition curve with a large enough effect; also: 0% is about no effect; nearly all actives have a fitted effect of over 70% in size
Target sequence (Q9UGL1 whole entry, looked up): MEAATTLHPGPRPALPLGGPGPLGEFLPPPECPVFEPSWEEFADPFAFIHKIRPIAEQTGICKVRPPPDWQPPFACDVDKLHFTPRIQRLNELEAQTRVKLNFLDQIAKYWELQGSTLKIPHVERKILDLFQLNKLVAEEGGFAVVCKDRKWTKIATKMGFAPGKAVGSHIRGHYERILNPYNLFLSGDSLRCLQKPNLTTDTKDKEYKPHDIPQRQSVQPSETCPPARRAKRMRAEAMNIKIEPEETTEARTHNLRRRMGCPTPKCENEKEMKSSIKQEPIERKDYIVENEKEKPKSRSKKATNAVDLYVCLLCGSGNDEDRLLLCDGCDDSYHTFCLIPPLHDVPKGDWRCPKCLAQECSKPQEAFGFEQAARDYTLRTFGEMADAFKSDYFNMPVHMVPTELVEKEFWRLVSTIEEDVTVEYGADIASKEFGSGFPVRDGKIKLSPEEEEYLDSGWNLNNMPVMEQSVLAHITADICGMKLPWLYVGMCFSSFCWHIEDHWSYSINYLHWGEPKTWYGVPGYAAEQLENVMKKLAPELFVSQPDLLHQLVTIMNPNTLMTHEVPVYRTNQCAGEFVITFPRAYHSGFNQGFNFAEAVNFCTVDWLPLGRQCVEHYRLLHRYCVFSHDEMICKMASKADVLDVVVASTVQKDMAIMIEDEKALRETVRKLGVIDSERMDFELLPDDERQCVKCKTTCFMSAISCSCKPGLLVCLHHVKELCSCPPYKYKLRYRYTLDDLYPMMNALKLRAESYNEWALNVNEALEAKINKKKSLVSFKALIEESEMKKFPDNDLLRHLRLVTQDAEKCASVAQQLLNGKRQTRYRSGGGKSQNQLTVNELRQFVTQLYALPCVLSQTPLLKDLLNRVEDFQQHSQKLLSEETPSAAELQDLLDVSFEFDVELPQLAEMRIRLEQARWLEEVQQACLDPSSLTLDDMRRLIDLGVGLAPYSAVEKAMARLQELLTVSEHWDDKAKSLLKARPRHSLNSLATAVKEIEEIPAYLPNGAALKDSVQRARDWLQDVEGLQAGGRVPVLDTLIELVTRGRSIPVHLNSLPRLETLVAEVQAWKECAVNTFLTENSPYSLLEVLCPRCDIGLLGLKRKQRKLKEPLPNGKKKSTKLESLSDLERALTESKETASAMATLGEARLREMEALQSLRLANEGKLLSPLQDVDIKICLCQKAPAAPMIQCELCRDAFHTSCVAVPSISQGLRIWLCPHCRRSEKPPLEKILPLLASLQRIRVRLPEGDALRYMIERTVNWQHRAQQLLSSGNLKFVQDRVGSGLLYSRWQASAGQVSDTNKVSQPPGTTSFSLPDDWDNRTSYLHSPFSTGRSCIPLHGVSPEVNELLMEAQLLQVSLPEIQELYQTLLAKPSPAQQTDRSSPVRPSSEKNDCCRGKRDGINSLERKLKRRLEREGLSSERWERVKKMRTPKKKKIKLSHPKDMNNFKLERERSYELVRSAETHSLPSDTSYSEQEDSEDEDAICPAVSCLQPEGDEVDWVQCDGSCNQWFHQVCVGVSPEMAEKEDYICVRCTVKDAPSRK
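Coupled FDH/NAD⁺ fluorescence readout. KDM5BΔAP 200 nM final; compound titration, 10 min RT preincubation; substrate mix 12.5 µM H3K4me3, 25 µM 2-OG, 50 µM Fe(II), 100 µM ascorbate, 0.25 mM NAD⁺, 0.25 U/mL FDH; ΔRFU over 30 min.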
* marks the source's active call; other numbers are inactive results; i = inactive; ! = a repeat was not active. Only a selection was taken, and hits are over-represented in it overall. Potency is read from the fitted curve at half-maximal effect.

SMILES | KDM5B inh
Cc1cc(I)ccc1NC(=S)NCCc1ccccc1 | i
O=C1/C(=C/c2cccc3ccccc23)Cc2ccccc21 | i
COCCOC1CCN(C(=O)CCc2cccc(OC)c2)CC1 | i
CCC(CC)NC(=O)c1cccc(OC)c1 | i
O=C(Nc1cccc(F)c1)N1Cc2[nH]cnc2C[C@H]1c1nc(-c2ccc(C(F)(F)F)cc2)no1 | i
Cc1cc(N(CCO)CCO)n2nc(Cc3ccc(Cl)cc3)nc2n1 | i
COC(=O)c1sc(N)c(C#N)c1C | i
COC(=O)c1ccc(C2C(c3ccc(C)cc3)=C(O)C(=O)N2CCc2ccccc2)cc1 (stereo unspecified) | i
COc1ccc(C(=O)Nc2ccc3oc(C)nc3c2)cc1 | i
CC(C)NC(=O)c1nc(-c2ccsc2)c2cnccn12 | 40µM*
CC(CN1CCOCC1)NS(=O)(=O)c1ccc(F)c(Cl)c1 (stereo unspecified) | i
Brc1cccc(-c2nc(-c3ccccc3)no2)c1 | i
Cc1csc(SCc2cc(=O)oc3cc4c(cc23)CCC4)n1 | i
COc1ccc(NC(=O)CN(C)CC(=O)NC(=O)NCc2ccccc2)cc1 | i
COc1cccc(NC(=O)c2cc3c(N(C)Cc4ccccc4)nc(C)cn3n2)c1 | 28µM*
Cc1noc(C)c1-c1cc2cc(CN(C)C)oc2c(NC(C)C)n1 | i
Fc1ccc(-c2ccc3ncc(Nc4ccnc(N5CCOCC5)c4)n3n2)cc1 | i
O=C(Nc1cc(F)cc(F)c1)C1CCCCC1 | i
O=C(NCCc1ccccn1)c1ccc(OC2CCN(CCc3ccccc3)CC2)cc1 | i
CCOC(=O)C1CCN(C(=O)c2cn3ccnc(-c4ccc(C)cc4)c3n2)CC1 | i
O=C(O)C(c1c[nH]c2ccc(Cl)cc12)N1CCN(CCNc2cc(=O)oc3ccccc23)CC1 (stereo unspecified) | i
COc1ccc(CNC(=O)c2cc(C)nn2-c2ccccc2)cc1 | i
COCCNc1cc(-c2noc([C@@H]3CCCN3Cc3ccccn3)n2)ccn1 | 32µM*
CN1CCC(N(C)CCN(C)C(=O)NCc2ccc(F)cc2)CC1 | i
O=C(COC(=O)c1nn(-c2ccccc2)c(=O)c2ccccc12)Nc1cccc(C(=O)NC2CC2)c1 | i
SMILES | KDM5B inh
Cc1ccc(-c2cccc(C=O)c2)c(C)c1 | i
O=C(/C=C/c1cc2ccccc2nc1N1CCOCC1)c1ccccc1F | i
CNC(=O)CCn1ncc2cc(OCc3ccccc3-c3ccc(OC)cc3)ccc21 | 32µM*
CCNC(=S)Nc1cccc(Cl)c1Cl | i
CCCc1noc(-c2ccn3c(CNC(=O)c4ccc(F)cc4Cl)nnc3c2)n1 | i
CC(C)C(=O)N1CCC(N2CC3CC(C2)[C@H]2CCCC(=O)N2C3)CC1 (stereo partly specified) | i
COc1cncc(Nc2cnc3ccc(N(C)Cc4ccc(F)cc4)nn23)c1 | 35µM*
O=C(NCc1nnc2ccc(-c3ccccc3)nn12)c1ccc(Cl)cc1 | 28µM*
CCN1CCC(OCCCNC(=O)C2(CCO)CC23CCOCC3)CC1 (stereo unspecified) | i
c1cnc(-c2noc(-c3nc(-c4ccc5c(c4)OCO5)no3)n2)cn1 | i
COc1ccc(OC)c(/C=C2\Oc3cc(OS(=O)(=O)c4ccc(C)cc4)ccc3C2=O)c1 | i
COc1cccc(CN2CCCC(O)(CNC3CCCCCCC3)C2=O)c1 (stereo unspecified) | i
O=C(CSc1nc2ccccc2o1)Nc1ccc(Cl)c(Cl)c1 | i
O=C(COc1ccc2c(=O)c(-c3ccc(Cl)cc3)coc2c1)Nc1ccccc1 | i
COc1ccc(-c2c(C)oc3cc(OCCN4CCC(C(N)=O)CC4)ccc3c2=O)cc1 | i
Fc1ccc(-c2nnc3ccc(NCc4cnccn4)nn23)nc1 | i
O=C(CCc1ncc(-c2ccc(F)cc2)o1)NCc1ccccc1Cl | i
COc1ccc2oc(=O)c(S(=O)(=O)c3cccc(Cl)c3)cc2c1 | i
O=C(Cc1ccc(F)cc1)NCCc1c[nH]c2ccccc12 | i
Fc1ccc(-c2cn[nH]c2C2CCCNC2)cc1 (stereo unspecified) | i
N#Cc1cccc(-c2cn3c(n2)N(C(=O)COc2ccccc2)CCC3)c1 | 28µM*
O=C(c1cc(N2CCCCCC2)nc2ccccc12)N1CCOCC1 | i
Cc1ncsc1C(=O)NCc1ccc(N2CCC(C)CC2)nc1 | i
Cc1ccc(S(=O)(=O)C(CNC(=O)c2ccc(F)c(F)c2)c2ccco2)cc1 (stereo unspecified) | i
CCN(C(=O)c1cccs1)c1ccccc1C | i
SMILES | KDM5B inh
COc1ccccc1N1CCCc2ncc(C(=O)Nc3cccc(C(F)(F)F)c3)cc21 | 32µM*
COC(=O)[C@@H]1Cc2c([nH]c3ccccc23)[C@H]2C[C@@H](N3CCOCC3)C[C@@H](c3ccc(F)cc3)N21 | 13µM*
Cn1cc(CN2C[C@@H]3C[C@H](C2)c2ccc(NC(=O)COc4ccccc4)c(=O)n2C3)c2ccccc21 | 28µM*
COCCNC(=O)C1(C)CCc2cnc(Nc3ccccc3)nc21 (stereo unspecified) | i
O=C(NC1CCN(c2cc(-c3cccs3)[nH]n2)CC1)c1ccc(F)c(F)c1 | i
O=C(Cc1c[nH]c2ncc(-c3cccnc3)cc12)Nc1ccc(F)cc1 | i
COc1cc(CC(=O)NC2CCC(C)CC2)cc(OC)c1OC (stereo unspecified) | i
C1=C(c2cc(-c3cccc4cn[nH]c34)cn3cncc23)CCOC1 | 32µM*
CC(C)c1nnnn1[C@H]1CO[C@H]2[C@@H]1OC[C@H]2OC(=O)Nc1cccc(C#N)c1 | i
N#Cc1ccc(NC(=O)N2CCN(c3ncccc3Cl)CC2)cc1 | i
Cc1cc(C(=O)N2CCOCC2)c2c(C3CCNCC3)noc2n1 | i
